We go through seven compounds from PubChem BioAssay (NCATS).

Records with an inconclusive call do not appear. The source made the active and inactive calls. Calls follow the shape of the dose curve; as a rule, active = well fitted inhibition curve with a large enough effect; inconclusive = small, poorly fitted or top-dose-only effect; inactive = flat fitted curve, though single readings scatter.

What all share (experiment): qHTS profiling for inhibitors of Plasmodium falciparum proliferation (AID 504749); also: nearly all actives have a fitted effect of over 60% in size
Holding throughout (details): P. falciparum in erythrocytes, SYBR Green DNA, 72 h; series mostly up to 28.7 µM

The subject of assay [1] is CP201. The gist of the method: (§1)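 P. falciparum-infected erythrocytes (0.3% parasitemia, 2.5% hematocrit final) were exposed to compounds for 72 h at 37 C in 5% CO2, then lysed with SYBR Green buffer overnight at room temperature; parasite DNA fluorescence was normalized to artemisinin and DMSO controls.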
For assay [2], the system named is CP203. In outline:
as §1

In assay [3] the test system is CP211. The gist of the method:
as §1

Assay [4] concerns CP215. The gist of the method: as §1
Assay [5] deals with CP217. The gist of the method:
as §1

For assay [6], the system named is CP237. The gist of the method:
as §1

For assay [7], the system named is CP238. The gist of the method: as §1
The test system of assay [8] is CP247. The gist of the method: as §1
Assay [9] relates to CP250. The gist of the method: as §1
Assay [10] has as its system CP252. The gist of the method:
as §1

Assay [11] concerns CP256. In outline:
as §1

For assay [12], the system named is CP260. In outline: as §1
Assay [13] concerns CP262. The gist of the method:
as §1

Assay [14] has as its system CP265. In outline: as §1
The subject of assay [15] is CP266. The gist of the method:
as §1

Assay [16] relates to CP268. The gist of the method: as §1
For assay [17], the system named is CP269. The gist of the method:
as §1

For assay [18], the system named is CP286. In outline: as §1
In assay [19] the test system is CP291. The gist of the method:
as §1

Assay [20] relates to CP297. The gist of the method:
as §1
Potency is read from the fitted curve at half-maximal effect.

For the compound `C[C@H]1C[C@@H]2[C@@H]([C@@H](O)C[C@@]3(C)[C@H]2CC[C@]3(O)C(=O)CO)[C@@]2(C)C=CC(=O)C=C12`, the Potency result in assay [1], in [2], in [3], in assay [4], in assay [5] and in [6] was “inactive” each time. The Potency entry in assay [7], in [8], in [9], in [10], in [11] and in [12] was “inactive” each time. For the same compound, the Potency result in assay [13], in assay [14], in assay [15], in assay [16], in [17] and in assay [18] was “inactive” in each case. Moreover, the Potency entry in [19] is “inactive”.

For `CC=CC1=C(C(=O)O)N2C(=O)[C@H](NC(=O)[C@H](N)c3ccc(O)cc3)[C@@H]2SC1`, the Potency entry in assay [1], in assay [2], in assay [3], in [4], in [5] and in assay [6] was “inactive” in each case. Further, the Potency result in [7], in [8], in assay [9], in [10], in assay [11] and in assay [12] was “inactive” each time. Also, the Potency result in assay [13], in assay [14], in assay [15], in assay [16], in assay [17] and in assay [18] was “inactive” in each case. For the same compound, the Potency result in assay [19] and in assay [20] was “inactive” throughout.

For `Nc1ccc(S(=O)(=O)Nc2ncccn2)cc1`, the Potency result in [1], in [2], in [3], in [5], in [6] and in assay [7] was “inactive” throughout. For the same compound, the Potency entry in assay [8], in assay [9], in [10], in [11], in [12] and in [13] was “inactive” in each case. Besides, the Potency entry in assay [14], in [15], in [16], in assay [17], in assay [18] and in assay [19] was “inactive” each time. Besides, in [20], the Potency entry is “inactive”.

Turning to `Nc1ccn([C@@H]2CS[C@H](CO)O2)c(=O)n1`, the Potency entry in assay [1], in assay [2], in assay [3], in [4], in assay [5] and in assay [6] was “inactive” in each case. The Potency entry in assay [7], in [8], in [9], in assay [10], in [11] and in assay [12] was “inactive” throughout. Besides, the Potency result in [13], in [14], in assay [15], in assay [16], in assay [17] and in assay [18] was “inactive” each time. In addition, the Potency result in [19] and in assay [20] was “inactive” in each case.

`COC(=O)C[C@](O)(CCCC(C)(C)O)C(=O)O[C@@H]1C(OC)=C[C@]23CCCN2CCc2cc4c(cc2[C@H]13)OCO4`: the Potency in assay [1] was 42.6 nM (active); in assay [2], 33.8 nM (active); in [3], 30.1 nM (active); in assay [4] it was 33.8 nM (active); in [5], 31.6 nM (active); in assay [6] it was 15.8 nM (active). For the same compound, the Potency was 28.2 nM (active) in assay [7]; 17.8 nM (active) in [8]; 28.2 nM (active) in assay [9]; 31.6 nM (active) in [10]; 31.6 nM (active) in assay [11]; 28.2 nM (active) in assay [12]. Moreover, the Potency is 33.8 nM (active) in [13]; 31.6 nM (active) in assay [14]; 37.9 nM (active) in [16]; 33.8 nM (active) in assay [17]; 28.2 nM (active) in assay [18]; 33.8 nM (active) in assay [19]. For the same compound, the Potency in assay [20] was 16.9 nM (active).

Consider `COC(=O)C1=C(C)NC(C)=C(C(=O)OCCN2CCN(C(c3ccccc3)c3ccccc3)CC2)C1c1cccc([N+](=O)[O-])c1` (stereo unspecified), for which the Potency in [1] was 7570 nM (active); in assay [2], 3790 nM (active); in assay [3], 3790 nM (active); in [4], 3380 nM (active); in assay [5], 3160 nM (active); in assay [6] it was 3160 nM (active). For the same compound, the Potency was 2510 nM (active) in assay [7]; 3980 nM (active) in assay [8]; 4470 nM (active) in assay [9]; 2820 nM (active) in [10]; 3550 nM (active) in [11]; 2510 nM (active) in assay [12]. The Potency is 4780 nM (active) in assay [13]; 6750 nM (active) in assay [15]; 4780 nM (active) in [16]; 4260 nM (active) in assay [17]; 2510 nM (active) in [18]; 4780 nM (active) in assay [19]. In assay [20], the Potency is 4260 nM (active).

In the case of `CCC1=C[C@@H]2CN(C1)Cc1c([nH]c3ccccc13)[C@@](C(=O)OC)(c1cc3c(cc1OC)N(C)[C@@H]1[C@@](O)(C(=O)OC)[C@H](OC(C)=O)[C@]4(CC)C=CCN5CC[C@]31[C@@H]54)C2`, the Potency was 4780 nM (active) in [1]; 3010 nM (active) in assay [2]; 3380 nM (active) in assay [3]; 2130 nM (active) in assay [4]; 2510 nM (active) in assay [5]; 3980 nM (active) in assay [6]. Besides, the Potency in assay [7] is 2820 nM (active); in assay [8], 3550 nM (active); in [9] it was 3980 nM (active); in assay [10] it was 2820 nM (active); in [11], 2000 nM (active); in assay [12], 2820 nM (active). Also, the Potency in assay [13] is 3010 nM (active); in assay [14] it was 2000 nM (active); in assay [15], 4260 nM (active); in assay [16], 3380 nM (active); in assay [17] it was 1900 nM (active); in assay [18] it was 2000 nM (active). Also, the Potency in [19] is 3010 nM (active); in [20], 3790 nM (active).
